Assay outcomes deposited in PubChem by several laboratories.
Compounds with a hit are over-represented: about 32% of the library has one in this group of screens.
CYP2C19 activ – cytochrome P450 2C19 (human) activation | activation factor at 5 µM | recombinant CYP2C19, luciferin-H EGE luminescence; active compounds read high; 0 = fully inhibited enzyme, 1 = untreated enzyme | 96,000 tested, under 10 active;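 active means activation factor of at least 2 at 5 µM in the primary screen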
CYP2C9 inhib – blocks human cytochrome P450 2C9; P11712; CYP2C9 Supersomes, luciferin-H conversion, luminescence; inhibition, % at 5 µM; actives 20% (n = 96,000);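 active means blocking of liver enzyme CYP2C9 beyond about 50% at 5 µM, limit read from the data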
Target sequence (P11712 whole entry, looked up): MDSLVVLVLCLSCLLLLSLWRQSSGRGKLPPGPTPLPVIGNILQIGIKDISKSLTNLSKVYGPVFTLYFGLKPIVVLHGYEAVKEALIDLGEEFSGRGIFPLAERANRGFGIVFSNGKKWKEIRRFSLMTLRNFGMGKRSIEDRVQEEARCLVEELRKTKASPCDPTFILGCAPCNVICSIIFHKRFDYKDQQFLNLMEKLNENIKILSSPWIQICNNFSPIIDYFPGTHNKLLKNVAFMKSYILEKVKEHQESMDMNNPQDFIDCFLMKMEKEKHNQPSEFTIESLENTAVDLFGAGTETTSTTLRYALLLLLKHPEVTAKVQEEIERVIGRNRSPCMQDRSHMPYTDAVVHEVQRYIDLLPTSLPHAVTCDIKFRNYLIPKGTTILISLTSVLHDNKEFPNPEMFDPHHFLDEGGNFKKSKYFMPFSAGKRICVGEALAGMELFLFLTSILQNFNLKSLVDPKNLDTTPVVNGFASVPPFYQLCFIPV
CYP2C19 inhib – blocks human cytochrome P450 2C19; P33261; CYP2C19 Supersomes, luciferin-H EGE luminescence, 30 min; inhibition, % at 5 µM; actives 21% (n = 96,000); AID 778;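 active means CYP2C19 inhibition above a set limit at 5 µM in the primary screen, cut at about 50% in these data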
CYP2C9 activ – activators of human CYP2C9 | P11712 | recombinant CYP2C9, luciferin-H conversion, luminescence; active compounds read high; factor 1 = untreated enzyme, 0 = blocked | activation factor at 5 µM | actives 1.4% (n = 96,000) | AID 1024;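 active means activation factor of 2 or more for CYP2C9 at a 5 µM dose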
PostGolgi yeast – growth inhibition of a yeast mutant, post-Golgi transport screen; actives 0.9% (n = 98,000); inhibition, % at 10 µM; post-Golgi transport phenotypic cell assay;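 further: yeast cells grown in 1536-well plates; yeast grown about 18 h at 30C before absorbance read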
PostGolgi ctrl – inhibits growth of the yeast control strain; efflux-deficient yeast background strain, growth absorbance A615, 16 h; inhibition, % at 10 µM; actives 5% (n = 98,000); AID 738
Numbers stand for hits; i = inactive; nt = not tested or not shown. Unless noted, no stated cut-off is given here; in the data, active means inhibition above about 30%; inactive means the rest.

SMILES	CYP2C19 activ	CYP2C9 inhib	CYP2C19 inhib	CYP2C9 activ	PostGolgi yeast	PostGolgi ctrl
CCCCNC(=O)c1cc2c(=O)n3cccc(C)c3nc2n1C	i	i	i	i	nt	nt
O=C(Cn1ncc2c1-c1ccccc1OC2)N(Cc1ccco1)C1CCCCC1	i	i	i	i	i	32
O=C(NCSc1ccncn1)c1ccccc1	i	i	i	i	i	i
CCCOc1ccc(/C(O)=C2\C(=O)C(=O)N(CCCN(C)C)C23C(=O)N(C)c2ccccc23)cc1 (stereo unspecified)	i	i	i	i	nt	nt
O=C(OCc1ccccc1Cl)c1ccccc1C(=O)c1ccccc1	i	i	66.8	i	i	i
Cc1ncc(CC(=O)n2cc(C(=O)c3cc(F)ccc3O)cn2)s1	i	i	i	i	i	i
O=C1CCC(C(=O)Nc2cccc3ccccc23)N1 (stereo unspecified)	i	i	i	i	i	i
COc1ccc(C(=O)COC(=O)[C@H](C)Nc2ccc(C(F)(F)F)cc2[N+](=O)[O-])c(OC)c1	i	i	i	i	i	i
CCn1c(COc2ccccc2)nnc1SCc1ccc(C#N)cc1	i	i	i	i	i	i
COc1ccc(S(=O)(=O)N(CC(=O)NCc2ccco2)c2ccccc2)cc1	i	i	56	i	i	i
COc1ccc(N/N=C(/C#N)S(=O)(=O)c2nsc(C)c2C#N)cc1	i	82	i	i	i	i
CCOC(=O)c1ccc(-n2c(=S)sc3c(=O)[nH]c(C)nc32)cc1	i	i	i	i	i	i
CCOC(=O)N1CCC(NC(=O)c2ccc(CNS(=O)(=O)c3ccc(F)cc3)cc2)CC1	i	i	i	i	i	i
COC(=O)c1ccccc1NC(=O)CN1CCC(C(=O)c2ccc3c(c2)OCCO3)CC1	i	78	81	i	i	i
O=C(Nc1ccccc1N1CCOCC1)C1Cc2ccccc2CN1C(=O)c1ccco1 (stereo unspecified)	i	67.1	51.4	i	i	i
Cc1cc(C(=O)CSc2nnc(Nc3ccccc3F)s2)c(C)n1CC1CCCO1 (stereo unspecified)	i	56	53	i	i	i
CCn1c(SCC(=O)N2CCOCC2)nnc1-c1cccs1	i	i	i	i	i	i
CCN(CCCNC(=O)C1CCC(=O)N1Cc1ccc(F)cc1)c1cccc(C)c1 (stereo unspecified)	i	i	i	i	i	i
Cc1ccc(C)n1Cc1ccc(C(=O)O)cc1	i	i	i	i	i	i
O=C(CCC(=O)NC1CCCCCCC1)Nc1nnc(C(F)(F)F)s1	i	83.0	i	i	i	i
O=C(Nc1cccc(F)c1)c1ccc(S(=O)(=O)NCC2CCCO2)cc1 (stereo unspecified)	i	56	i	i	i	i
CCOC(=O)C1=C(c2ccccc2)NC(=O)NC1c1ccc(N(C)C)cc1 (stereo unspecified)	i	i	80	i	nt	nt
O=C(NCc1ccco1)c1cc(-c2ccncc2)nc2ccccc12	i	57	80	i	i	i
CC1=C(C(=O)NCCCOC(C)C)C2(CCC(C)CC2)OC1=O (stereo unspecified)	i	i	63.8	i	i	i
COc1cc(OC)nc(NC(=O)CSc2nc3ccccc3[nH]2)n1	i	i	i	i	i	i
CN(C)c1ccc(/C=N/N=C2/NC(=O)/C(=C/c3ccc([N+](=O)[O-])cc3)S2)cc1	i	i	i	i	i	i
c1ccc(-n2ncc3c2ncn2nc(-c4ccco4)nc32)cc1	i	i	i	i	i	i
O=C(CSCC(=O)N1CCOCC1)Nc1ccccc1	i	i	57	i	i	i
Nn1c(Cc2cccc3ccccc23)nnc1SC1CCOC1=O (stereo unspecified)	i	i	55	2.9	i	i
Cc1nc(NC(C)C)c2cnn(CCc3ccccc3)c2n1	i	i	77	i	i	i
